PubChem BioAssay AID1256 (The Scripps Research Institute Molecular Screening Center, 2008)
This is one part of the list. Activity calls are given as the source filed them. Cut-off read from the data, not from the text of the source: active = inhibition above about 20%; inactive = the rest.

biological target: Neuropeptide Y receptor type 1 (Homo sapiens) (UniProt P25929); test: blockade of human NPY-Y1 in cells – counter-screen for NPY-Y2 antagonist project (AID 1256); conditions: cell-based NPY-Y1 antagonism counterscreen; at 3.6 µM; hits give high values;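 note: cells challenged with NPY then isoproterenol with cAMP sensed through a CNG channel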
Sequence (P25929 whole entry, looked up): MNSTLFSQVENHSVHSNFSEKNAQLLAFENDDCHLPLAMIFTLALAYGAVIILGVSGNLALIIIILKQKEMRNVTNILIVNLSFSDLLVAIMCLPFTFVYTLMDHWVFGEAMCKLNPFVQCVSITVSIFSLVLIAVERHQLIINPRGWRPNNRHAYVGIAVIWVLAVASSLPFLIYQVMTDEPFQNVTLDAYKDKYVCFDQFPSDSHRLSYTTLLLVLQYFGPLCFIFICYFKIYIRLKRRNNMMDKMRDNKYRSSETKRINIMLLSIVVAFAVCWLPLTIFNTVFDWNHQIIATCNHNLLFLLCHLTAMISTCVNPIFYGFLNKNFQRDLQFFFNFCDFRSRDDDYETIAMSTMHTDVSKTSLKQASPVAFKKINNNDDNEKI

Q: For COc1ccc(-c2nc3ccccc3n2CCC(C)C)cc1OC, which inhibition is on record?
A: 8.19% (inactive)

Q: O=C1CC(c2cccc(Cl)c2)CC(O)=C1C=Nc1ccccc1 (centres undefined) was tested. Which inhibition did it give?
A: 17.3% (inactive)

Q: CCCCCNC(=O)Cc1ccc(OC)cc1 was tested. Which inhibition did it give?
A: 1.16% (inactive)

Q: c1ccc(-c2cc3c(NCC4COc5ccccc5O4)ncnc3s2)cc1 (centres undefined) was tested. Which inhibition did it give?
A: 19.3% (inactive)

Q: With COc1ccc(-c2noc(COc3ccc(Cl)c(C)c3)n2)cc1 as the compound, how does the inhibition read?
A: 13.3% (inactive)

Q: How did the inhibition turn out when CCOc1ccc(C(O)Cn2c(=N)n(CCN3CCCCC3)c3ccccc32)cc1 (centres undefined) was run?
A: 13.1% (inactive)

Q: Which inhibition does the source give for COc1ccc(/C=C/C(=O)NC(=S)NN2CCCCC2c2cccnc2)cc1 (centres undefined) here?
A: 29.1% (active)

Q: With O=C(Nc1nnc(SCc2c(Cl)cccc2Cl)s1)C1CCCO1 (centres undefined) as the compound, how does the inhibition read?
A: 12.1% (inactive)

Q: Which inhibition does the source give for N#Cc1ccc(C(c2nnnn2CCc2ccccc2)N2CCCCCC2)cc1 (centres undefined) here?
A: 7.96% (inactive)

Q: With N#Cc1ccc(N2Cc3ccccc3/C2=N/C(=O)Nc2ccc(Cl)cc2)cc1 as the compound, how does the inhibition read?
A: 100% (active)

Q: Which inhibition does the source give for CC12CN(Cc3ccccc3)CC(C)(CN(Cc3ccccc3)C1)C2=NO here?
A: 13.2% (inactive)

Q: For O=S(=O)(Cc1cc(Sc2ccccc2)nc(-c2ccccc2)n1)c1ccccc1, which inhibition is on record?
A: 11.8% (inactive)

Q: How did the inhibition turn out when O=C(CC(O)(C(F)(F)F)C(F)(F)F)Nc1ccc(Cl)c(Cl)c1 was run?
A: 20.5% (active)

Q: Which inhibition does the source give for Cc1ccc(CCC(=O)Nc2ncc(Cc3cc(Cl)ccc3Cl)s2)o1 here?
A: 18.8% (inactive)

Q: Which inhibition does the source give for Cc1ccccc1N1CCN(CCCOc2ccc3c(C)cc(=O)oc3c2)CC1 here?
A: 19.3% (inactive)

Q: With Cc1cc(C)nc(-n2ncc3c2CC(c2ccc(C(C)C)cc2)CC3=O)n1 (centres undefined) as the compound, how does the inhibition read?
A: 20.4% (active)

Q: How did the inhibition turn out when CN(C)Cc1ccc(F)cc1Sc1cc(Cl)ccc1Cl was run?
A: 11.3% (inactive)

Q: COc1cccc(-c2ccc(C#N)c(SCC(=O)NCCc3ccc(Cl)cc3)n2)c1 was tested. Which inhibition did it give?
A: 9.97% (inactive)

Q: With Cc1ccc(NC(=O)CN2CCC3(O)CCCCC3C2c2ccc3c(c2)OCO3)c(C)c1 (centres undefined) as the compound, how does the inhibition read?
A: 5.96% (inactive)

Q: Which inhibition does the source give for Cc1cccc(OCC(O)Cn2c(=N)n(CCN3CCOCC3)c3ccccc32)c1 (centres undefined) here?
A: 4.2% (inactive)

Q: N=c1n(Cc2ccc(Cl)cc2)c2ccccc2n1CC(O)c1ccco1 (centres undefined) was tested. Which inhibition did it give?
A: 13.8% (inactive)

Q: For COC(=O)c1ccc(CSc2nc3cc(Cl)ccc3o2)cc1, which inhibition is on record?
A: 11.2% (inactive)

Q: O=C(Oc1ccccc1)Oc1ccc2c(c1)oc(=O)c1ccccc12 was tested. Which inhibition did it give?
A: 3.68% (inactive)

Q: How did the inhibition turn out when COc1ccc(NC(=O)/C(Cl)=C(/Cl)S(=O)Cc2ccc(C)cc2)cn1 (centres undefined) was run?
A: 42.1% (active)

Q: CCOc1ccc(S(=O)(=O)N/N=C(\C)c2ccc(Cl)c(Cl)c2Cl)cc1 was tested. Which inhibition did it give?
A: 17.7% (inactive)

Q: With Cc1ccc(C2=NN(C)c3nc4ccccc4n3C2)cc1 as the compound, how does the inhibition read?
A: 8.4% (inactive)

Q: For CCOC(=O)C(C)Sc1nc2ccccc2c(=O)n1CC1CCCCC1 (centres undefined), which inhibition is on record?
A: 7.75% (inactive)

Q: With COc1ccc(/C(N)=N/OC(=O)CCCc2ccccc2)cc1 as the compound, how does the inhibition read?
A: 6.54% (inactive)

Q: Which inhibition does the source give for CCCc1nc(SCC(=O)Nc2ccccc2OC)c2c(=O)n(C)c(=O)n(C)c2n1 here?
A: 20.6% (active)

Q: With Cc1ccccc1OC(=O)Cn1c(C(F)(F)F)nc2ccccc21 as the compound, how does the inhibition read?
A: 7.05% (inactive)

Q: C=CCNCCCCOc1ccccc1 was tested. Which inhibition did it give?
A: -1.26% (inactive)

Q: With CCCCC(O)(CCCC)C(=O)NN(C(=O)CCl)c1ccccc1 as the compound, how does the inhibition read?
A: 7.18% (inactive)

Q: How did the inhibition turn out when Cc1cc(C(=O)OCC(=O)N2c3ccccc3NC(=O)C2(C)C)c(C)n1-c1ccccc1 was run?
A: 5.21% (inactive)

Q: With Cc1ccc(S(=O)(=O)N(Cc2ccc(Cl)cc2)c2ccccc2C(=O)NCc2cccnc2)cc1 as the compound, how does the inhibition read?
A: 28.4% (active)
